Hits are enriched below; roughly 10% of the tested compounds scored in any of these assays.
GLS inhibitor: blocks human kidney-isoform glutaminase activity; GLS enzymatic activity, qHTS titration; Potency, µM (titrated, usually from 45.5 µM), without a hit: at the top dose activity change, negative = inhibition, most hits filed as inhibitors; 410,000 tested, 0.21% active; AID 624170; further: on the % scale 0 is the no-effect control and ±100 the full control effect
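Human kidney-isoform GLS in 45 mM KH2PO4 pH 8.2, 0.02% Tween-20, with compound, started with 1mM L-Glutamine (added stock). Glutamate oxidase/HRP/Amplex red coupled fluorescence read at start and after 30 min at RT.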
HP1b chromo inh: HP1-beta chromodomain-methylated histone interaction inhibition; P83916; AlphaScreen HP1-beta / biotin-H3K9me3 peptide binding; Potency, µM (doses to about 114 µM), inactives show top-dose activity change, negative = inhibition, hits mostly inhibitors; 390,000 tested, 0.56% active; further: nearly all actives have a fitted effect of over 70% in size
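AlphaScreen: HP1-beta (50 nM) preformed 30 min with biotin-H3(1-18)K9me3 peptide (50 nM) in PBS pH 7.4, 0.01% Tween-20. Compound added for 30 min at RT, then streptavidin donor/nickel chelate acceptor beads (10 ug/mL) for 30 min.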
BAZ2B inh: blocks human BAZ2B. Q9UIF8. AlphaScreen BAZ2B-H3K14Ac peptide displacement. Potency, µM (titrated, usually from 114 µM), inactives show at the top dose activity change, negative = inhibition, hits mostly inhibitors. 360,000 tested, 4.4% active. AID 504333; further: on the % scale 0 is the no-effect control and ±100 the full control effect; nearly all actives have a fitted effect of over 60% in size
Target sequence (Q9UIF8 whole entry, looked up): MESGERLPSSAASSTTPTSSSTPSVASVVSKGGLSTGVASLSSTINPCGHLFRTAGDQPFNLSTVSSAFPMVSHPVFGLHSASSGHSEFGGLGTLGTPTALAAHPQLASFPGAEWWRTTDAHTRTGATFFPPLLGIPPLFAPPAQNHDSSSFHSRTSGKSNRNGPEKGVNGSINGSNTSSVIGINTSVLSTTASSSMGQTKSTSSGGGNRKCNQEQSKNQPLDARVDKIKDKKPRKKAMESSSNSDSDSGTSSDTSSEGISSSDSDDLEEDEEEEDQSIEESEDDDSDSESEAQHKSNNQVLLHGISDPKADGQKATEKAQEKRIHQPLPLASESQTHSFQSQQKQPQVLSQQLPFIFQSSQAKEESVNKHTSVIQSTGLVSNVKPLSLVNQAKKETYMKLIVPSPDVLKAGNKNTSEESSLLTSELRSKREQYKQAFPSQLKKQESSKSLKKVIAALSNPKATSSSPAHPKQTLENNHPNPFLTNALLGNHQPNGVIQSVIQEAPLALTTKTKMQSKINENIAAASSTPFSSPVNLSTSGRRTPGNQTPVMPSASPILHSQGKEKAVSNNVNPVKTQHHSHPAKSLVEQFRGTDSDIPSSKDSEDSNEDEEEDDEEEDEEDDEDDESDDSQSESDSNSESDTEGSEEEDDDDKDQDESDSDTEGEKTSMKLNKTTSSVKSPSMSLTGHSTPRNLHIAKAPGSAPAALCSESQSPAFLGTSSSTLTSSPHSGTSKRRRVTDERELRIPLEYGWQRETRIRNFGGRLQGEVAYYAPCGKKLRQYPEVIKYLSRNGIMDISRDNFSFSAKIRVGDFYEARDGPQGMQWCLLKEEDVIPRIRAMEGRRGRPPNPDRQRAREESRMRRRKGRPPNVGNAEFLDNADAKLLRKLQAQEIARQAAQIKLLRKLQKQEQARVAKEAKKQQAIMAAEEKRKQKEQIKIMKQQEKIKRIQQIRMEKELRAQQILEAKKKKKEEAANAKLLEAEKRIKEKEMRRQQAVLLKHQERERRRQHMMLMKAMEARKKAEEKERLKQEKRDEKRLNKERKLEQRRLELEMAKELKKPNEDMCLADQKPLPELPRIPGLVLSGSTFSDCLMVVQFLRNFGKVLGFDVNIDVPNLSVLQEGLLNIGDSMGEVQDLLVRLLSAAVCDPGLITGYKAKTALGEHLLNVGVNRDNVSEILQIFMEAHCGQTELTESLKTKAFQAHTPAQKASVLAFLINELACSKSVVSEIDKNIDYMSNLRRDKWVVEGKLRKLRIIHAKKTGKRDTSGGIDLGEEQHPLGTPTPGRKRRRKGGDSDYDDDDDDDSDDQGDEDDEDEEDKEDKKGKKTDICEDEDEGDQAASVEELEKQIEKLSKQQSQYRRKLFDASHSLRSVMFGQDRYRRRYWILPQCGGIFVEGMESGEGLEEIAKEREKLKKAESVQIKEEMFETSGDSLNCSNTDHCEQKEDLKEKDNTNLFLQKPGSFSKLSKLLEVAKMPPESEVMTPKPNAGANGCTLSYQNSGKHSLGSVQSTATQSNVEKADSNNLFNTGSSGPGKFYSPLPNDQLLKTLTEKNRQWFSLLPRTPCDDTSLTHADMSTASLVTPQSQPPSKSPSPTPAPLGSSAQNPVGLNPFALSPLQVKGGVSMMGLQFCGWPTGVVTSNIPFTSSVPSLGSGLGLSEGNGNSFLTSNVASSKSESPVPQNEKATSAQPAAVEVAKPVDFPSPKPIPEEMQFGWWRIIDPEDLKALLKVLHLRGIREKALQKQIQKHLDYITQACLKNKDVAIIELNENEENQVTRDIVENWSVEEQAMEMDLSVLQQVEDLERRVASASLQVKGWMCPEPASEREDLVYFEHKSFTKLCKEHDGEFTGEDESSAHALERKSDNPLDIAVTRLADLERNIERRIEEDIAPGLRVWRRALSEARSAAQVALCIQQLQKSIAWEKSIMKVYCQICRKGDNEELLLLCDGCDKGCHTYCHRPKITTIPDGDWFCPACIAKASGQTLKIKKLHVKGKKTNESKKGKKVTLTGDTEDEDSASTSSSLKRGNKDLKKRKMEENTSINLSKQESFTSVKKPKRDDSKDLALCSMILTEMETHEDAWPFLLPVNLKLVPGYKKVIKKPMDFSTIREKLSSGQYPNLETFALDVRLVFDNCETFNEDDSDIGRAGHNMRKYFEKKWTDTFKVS
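In this displacement format the biotinylated H3(5-23) peptide acetylated at Lys14 serves as ligand at 50 nM, with BAZ2B at 50 nM in PBS pH 7.4 containing 0.01% Tween-20. Donor and acceptor beads are 10 ug/mL final.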
JMJD2A Tudor inh: blocks the human JMJD2A Tudor domain. O75164. AlphaScreen JMJD2A-Tudor / H3K4me3 peptide binding. AID 504339. Potency, µM (titrated, usually from 114 µM), inactives show at the highest dose activity change, negative = inhibition, most hits filed as inhibitors. 390,000 tested, 4.4% active; further: on the % scale 0 is the no-effect control and ±100 the full control effect; nearly all actives have a fitted effect of over 50% in size
L3MBTL1 inh: L3MBTL1 (human) inhibition. Q9Y468. AlphaScreen L3MBTL1–H3K9me1 peptide binding. Potency, µM (titrated, usually from 57.1 µM), inactives show top-dose activity, negative = inhibition, actives largely listed as inhibitors. 230,000 tested, 0.66% active. AID 485360; further: on the % scale 0 is the no-effect control and ±100 the full control effect; nearly all actives have a fitted effect of over 60% in size
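AlphaScreen assay: L3MBTL1 (50 nM final) was preincubated 30 min at room temperature with biotinylated H3(1-15)K9me1 peptide (75 nM final), then 30 min with library compounds; streptavidin donor and nickel chelate acceptor beads (10 ug/mL final) added, 30 min dark.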
G9a inh: G9a (human) methyltransferase inhibition; AID 504332; Potency, µM (highest dose often 102 µM), inactives show top-dose activity, negative = inhibition, actives largely listed as inhibitors; 350,000 tested, 8.8% active; Q96KQ7; G9a H3K9 monomethylation, AlphaScreen, 2 h; further: on the % scale 0 is the no-effect control and ±100 the full control effect; nearly all actives have a fitted effect of over 75% in size
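Step 1: enzyme (final 20 nM) with compound, 15 min RT. Step 2: substrate peptide 500 nM and SAM 20 uM, 2 h RT. Step 3: anti-H3K9me1 antibody and AlphaScreen beads, 10 min, then plate read.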
* marks the source's active call; other numbers are inactive results; ! = a repeat was not active; [ ] = dose if it differs, or a comment. The call rests on the fitted dose curve; in most records, active means well fitted curve in the direction sought with a large enough effect; inconclusive means small, poorly fitted or top-dose-only effect, or another doubt; inactive means no such curve, though single readings can be large; an effect the other way counts as inactive or inconclusive. Potency means the concentration at half of the fitted maximal effect.

Screening CCNc1ccccc(C(=O)/C=C/c2ccc3c(c2)OCO3)c1=O returned GLS inhibitor -4.6%, HP1b chromo inh inconclusive, BAZ2B inh 44.7µM*, JMJD2A Tudor inh 56.2µM* and G9a inh 5.01µM*.
COC(=O)COc1ccc(C(C2C(=O)CC(C)(C)CC2=O)C2C(=O)CC(C)(C)CC2=O)cc1 was read as GLS inhibitor 28.2%, HP1b chromo inh 51.7%, BAZ2B inh 11.5%, JMJD2A Tudor inh 12.8% and G9a inh 31.6µM*.
For CCCCC1CCc2[nH]nc(C(=O)O)c2C1 (stereo not given) the results were GLS inhibitor 16.7%, HP1b chromo inh 26.2%, BAZ2B inh inconclusive, JMJD2A Tudor inh -26.6%, L3MBTL1 inh 0.5% and G9a inh 15.7%[2.33 µM].
CCCOC(=O)c1cc(-c2ccc(C=O)o2)ccc1Cl was read as GLS inhibitor 16.7%, HP1b chromo inh 10.9%, BAZ2B inh 2.4%, JMJD2A Tudor inh -2.6%, L3MBTL1 inh 3.5% and G9a inh inconclusive.
Screening COc1ccc(CCn2c3c(c(=O)[nH]c2=O)C(NC(=O)c2ccccc2OC)(C(F)(F)F)C(=O)N3)cc1OC (stereo not given) returned GLS inhibitor -7.5%, HP1b chromo inh 29.1%, BAZ2B inh 0.9%, JMJD2A Tudor inh 0.7% and G9a inh -10.2%[59 µM].
`Cc1nc(N2CCCCC2)c2sc(=S)n(C)c2n1` gave GLS inhibitor 0.0%, HP1b chromo inh 52.2%, BAZ2B inh 5.8%, JMJD2A Tudor inh -17.6%, L3MBTL1 inh -5.1% and G9a inh inconclusive.
O=C1Nc2c(c(=O)[nH]c(=O)n2Cc2ccccc2)C1(NS(=O)(=O)c1ccccc1)C(F)(F)F (stereo not given) was read as GLS inhibitor -0.4%, HP1b chromo inh 27.6%, BAZ2B inh -1.0%, JMJD2A Tudor inh -3.5%, L3MBTL1 inh 2.6% and G9a inh 44.7µM*.
`C[C@@](Cc1ccc(O)c(O)c1)(NN)C(=O)O` gave GLS inhibitor -16.6%, HP1b chromo inh inconclusive, BAZ2B inh 5.0%, JMJD2A Tudor inh 79.4µM*, L3MBTL1 inh 4.4% and G9a inh 3.16µM*!.
Cc1ccc(S(=O)(=O)Nc2nc(C)c(C(=O)NN)s2)cc1 was read as GLS inhibitor 24.1%, HP1b chromo inh 19.8%, BAZ2B inh -15.7%, JMJD2A Tudor inh -1.1% and L3MBTL1 inh 4.1%.
Screening N#CC1=C(N)NC(SCc2ccc(Br)cc2)=C(C#N)C12CCCCC2 returned GLS inhibitor 5.0%, HP1b chromo inh -3.9%, BAZ2B inh inconclusive, JMJD2A Tudor inh inconclusive, L3MBTL1 inh -28.8% and G9a inh inconclusive.
COC(=O)C1=C(C)OC(N)=C(C#N)C1c1ccc(OC)c(CSc2ccccn2)c1 (stereo not given) was read as GLS inhibitor 3.8%, HP1b chromo inh 21.3%, BAZ2B inh -35.2%, JMJD2A Tudor inh -19.8%[57.1 µM], L3MBTL1 inh 2.1% and G9a inh 15.8µM*.
CN(CC(=O)Nc1ccc(S(N)(=O)=O)cc1)C1CCCCC1 was read as GLS inhibitor 16.4%, HP1b chromo inh 33.5%, BAZ2B inh 6.6%, JMJD2A Tudor inh -4.2% and G9a inh -4.5%.
For COc1cccc(/C=N/NC(=O)c2cc3cc([N+](=O)[O-])ccc3s2)c1O the results were GLS inhibitor -7.4%, HP1b chromo inh inconclusive, BAZ2B inh 22.4µM*, JMJD2A Tudor inh 63.1µM*, L3MBTL1 inh inconclusive and G9a inh inconclusive.
Screening COc1ccc(OC)c(CNC(=O)CCc2c(C)nc3c(c2C)c(=O)n(C)c(=O)n3C)c1 returned GLS inhibitor -0.1%, HP1b chromo inh 28.5%, BAZ2B inh -12.4%, JMJD2A Tudor inh -0.3% and G9a inh -1.1%[59 µM].
`CC(C)Sc1nc2c(c(=O)[nH]c(=O)n2C)n1Cc1ccc(Cl)cc1` gave GLS inhibitor -2.8%, HP1b chromo inh inconclusive, BAZ2B inh 5.5%, JMJD2A Tudor inh 31.6µM*, L3MBTL1 inh 5.6% and G9a inh inconclusive.
`CCOc1ccc(NC(=O)CN(C)C(=O)c2ccncc2)cc1OCC` gave GLS inhibitor -3.4%, HP1b chromo inh 45.6%, BAZ2B inh -34.7%, JMJD2A Tudor inh -4.8% and G9a inh 39.8µM*.
